Only some compounds are listed: those with a hit (about 3.9% of all), similar ones and a draw of the others.
D1 agonist: Allosteric Agonists of the Human D1 Dopamine Receptor: qHTS | D(1A) dopamine receptor (Homo sapiens), P21728 | HEK293 T-REx D1 cells, calcium flux, agonist mode | activation, % at 2 µM | 360,000 compounds, 1% hits; in the data active means activation above about 30%; further: 0% is about no effect
Target sequence (P21728 whole entry, looked up): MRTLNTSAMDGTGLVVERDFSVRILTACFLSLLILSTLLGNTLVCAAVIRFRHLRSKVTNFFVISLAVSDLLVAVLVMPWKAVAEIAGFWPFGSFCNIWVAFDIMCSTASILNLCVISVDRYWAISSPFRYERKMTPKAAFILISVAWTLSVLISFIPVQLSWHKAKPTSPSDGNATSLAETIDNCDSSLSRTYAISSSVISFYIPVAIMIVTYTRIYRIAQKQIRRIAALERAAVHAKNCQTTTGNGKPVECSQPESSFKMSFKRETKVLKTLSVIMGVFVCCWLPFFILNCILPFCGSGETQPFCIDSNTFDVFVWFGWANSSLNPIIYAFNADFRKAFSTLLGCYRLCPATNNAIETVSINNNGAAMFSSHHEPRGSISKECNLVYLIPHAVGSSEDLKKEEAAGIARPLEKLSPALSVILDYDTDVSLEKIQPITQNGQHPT
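Agonism was scored from calcium flux recorded over 180 s (1 read/s) after pintool compound addition, following a 10-cycle baseline. Cells were inducible force-coupled HEK293 TREx D1, plated overnight at 30 C and loaded with no-wash calcium dye.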
D1 PAM: Potentiators of Human D1 Dopamine Receptor: qHTS. D(1A) dopamine receptor (Homo sapiens), P21728. HEK293 TREx D1 cells, calcium flux, dopamine EC20 potentiation. potentiation, % at 10 µM. 360,000 compounds, 0.036% hits. AID 504651, 2011; in the data active means potentiation above about 30%; further: 0% is about no effect
D1 antag: Antagonist of Human D 1 Dopamine Receptor: qHTS; HEK293 TREx D1 cells, calcium flux, dopamine EC80; active compounds read low; activity change, negative = inhibition, % at 10 µM; 360,000 compounds, 3.2% hits; in the data active means activity change below about -30%; further: on the % scale 0 is the no-effect control and ±100 the full control effect
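Cells carrying a force-coupled, tetracycline-inducible human D1 receptor report calcium flux. Each well gets a 10 s baseline, compound with 180 s monitoring, then an EC80 dopamine stimulus with a second 180 s kinetic read.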
Eya2 inh: qHTS Assay for Inhibitors of the Phosphatase Activity of Eya2; Protein phosphatase EYA2 (Homo sapiens), O00167; recombinant Eya2, OMFP fluorescence dephosphorylation (OMFP is methylfluorescein phosphate); Potency, µM (doses to about 76.9 µM), without a hit: top-dose activity, negative = inhibition, hits mostly inhibitors; AID 488837, 2010; 330,000 compounds, 0.006% hits; further: potency means the concentration at half of the fitted maximal effect; on the % scale 0 is the no-effect control and ±100 the full control effect
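Eya2 (0.2 uM) preincubated 10 min at ambient with compound, then OMFP substrate added at 50 uM; 10 min reaction in 50 mM HEPES pH 7.5, 50 mM NaCl, 5 uM MgCl2, 0.05% BSA, 1 mM DTT. Fluorescence read at Ex 485/Em 525 nm.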
USP2a inh: qHTS Assay for Inhibitors of Ubiquitin-specific Protease USP2a Using CHOP2 as the Reporter. USP2 core, Ub-CHOP2 coupled fluorogenic reporter, 485/531. Potency, µM (top dose mostly 38.3 µM), without a hit: at the highest dose activity change, negative = inhibition, most hits filed as inhibitors. 330,000 compounds, 0.01% hits. AID 463254, 2010;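 further: potency means the concentration at half of the fitted maximal effect; plate controls were DMSO wells for no effect and full inhibition by NEM control for full effect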
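USP2 core (10nM final) preincubated 30min RT with compound in 20mM Tris-HCl pH 8.0, 2mM CaCl2, 2mM beta-mercaptoethanol, 0.05% CHAPS; 25nM Ub-CHOP2 plus 25nM reporter substrate added, fluorescence (Ex485/Em531) read after 60min.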
GALK inh: qHTS Assay for Inhibitors of Human Galactokinase (GALK) | Potency, µM (top dose mostly 57.5 µM), without a hit: top-dose activity change, negative = inhibition, actives largely listed as inhibitors | Purified GALK, Kinase-Glo residual ATP luminescence | 270,000 compounds, 0.007% hits; further: potency means the concentration at half of the fitted maximal effect; on the % scale 0 is the no-effect control and ±100 the full control effect
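Galactose (100 uM) and ATP (35 uM) were turned over by 5 nM GALK for 1 h at RT. Kinase-Glo Plus then converted the remaining ATP into a luminescent signal.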
* marks the source's active call; other numbers are inactive results; ? = inconclusive; nt = not tested or not shown; [ ] = remark or other dose. Unless noted, the call rests on the fitted dose curve; in most records, active means well fitted inhibition curve with a large enough effect; inconclusive means small, poorly fitted or top-dose-only effect, or effect the other way; inactive means flat fitted curve, though single readings scatter.

SMILES	D1 agonist	D1 PAM	D1 antag	Eya2 inh	USP2a inh	GALK inh
C#CCOCCOCCOCCNc1nc(N2CCN(C(=O)CCCCCCCCCCNC(=O)[C@H]([C@@H](C)CC)n3cc(CCCCCN)nn3)CC2)nc(N2CCN(C(=O)CCCCCCCCCCNC(=O)[C@H](CCCCN)n3cc(CCCC(=O)O)nn3)CC2)n1	34.6*	26.4	59.6	-44.4%	10µM*	nt
COc1cccc(NC(=O)CN(C)C(=O)c2cccc(S(=O)(=O)N3CCN(c4ccc(F)cc4)CC3)c2)c1	6.7	-11.6	-33.9*	-22.9%	2.4%	nt
Cc1ccc(OCC(=O)Nc2ccc3oc(=O)ccc3c2)c(C)c1	2.9	-6.5	-55.5*	-5.8%	-0.9%	5.0%
CCOC(=O)NC(c1cccc(Cl)c1)C1CCCCCC1=O (configuration not stated)	0.2	-4.4	-10.9	-15.1%	0.0%	-0.5%
CCN(C(=O)C(C)N1C(=O)/C(=C/c2ccco2)SC1=S)C1CCS(=O)(=O)C1 (configuration not stated)	0.2	3.1	2.4	-3.2%	3.5%	-0.3%
COc1ccc(-c2csc(NC(=O)c3ccccc3NS(=O)(=O)c3ccc(F)c(F)c3)n2)cc1	23.3	-10.1	-49.2*	17.0%	-18.1%	?
CCn1cc(Br)c(C(=O)Nc2ccccc2C(=O)OC)n1	9.8	-0.4	-36.4*	-4.3%	0.3%	-0.2%
CC(NC(=O)CNC(=O)c1ccco1)c1ccccc1 (configuration not stated)	1.2	-0.9	-0.1	12.6%	0.8%	-2.3%
Brc1ccc(CNCCCSc2nnnn2-c2ccccc2)cc1	94.5*	1.3	-4.0	nt	nt	nt
Cc1[nH]c2ccccc2c1C(=O)C(=O)N1CCN(c2cccc(Cl)c2)CC1	4.3	0.8	-37.8*	?	3.3%	-7.3%
N#CC(C#N)=C/C=C(\Nc1ccc(Cl)cc1)c1ccc(Cl)cc1	78.6*	-10.0	-27.9	-8.5%	0.0%	-0.3%
CCCCc1ccc(NC(=O)OC)cc1	82.0*	-8.3	-28.8	0.1%	7.2%	-1.9%
O=C(COC(=O)c1cccs1)Nc1ccccc1C(F)(F)F	31.6*	-4.2	-32.0*	6.4%	-0.4%	-2.8%
Cc1nc2ccc(S(=O)(=O)NC(C(=O)N3CCN(c4ccc(Cl)cc4)CC3)C(C)C)cc2s1 (configuration not stated)	-0.3	-3.1	2.0	nt	nt	nt
O=c1cc(CN2CCN(C/C=C/c3ccccc3)CC2)c2cc(O)ccc2o1	11.3	3.0	-32.5*	-8.8%	0.0%	-3.2%
Cc1cc(Cl)c(OCCOCCN2CCN(C)CC2)c(Br)c1	3.7	-1.4	7.0	2.7%	-1.8%	-3.1%
O=C(Cc1ccccc1)Nc1ccnn1C1CCN(Cc2ccc(CO)o2)CC1	3.3	-2.5	1.3	-0.4%	-0.1%	2.1%
O=C(Nc1nc2c(ccc3ccccc32)s1)c1cc([N+](=O)[O-])ccc1N1CCOCC1	5.7	1.4	4.1	7.0%	0.0%	2.3%
Cc1cc2c(cc1Cl)N(C(=O)Nc1ccc(Oc3cccnc3C)nc1)CC2	nt	nt	nt	-2.5%	nt	nt
Cc1ccc(/C=C2/NC(=O)N(Cc3ccccc3)C2=O)s1	28.5	-1.3	-39.7*	-3.8%	4.1%	-1.2%
COc1cc(NC(=O)C2=C(C)Nc3nnnn3C2c2ccc(SC)cc2)c(OC)cc1Cl (configuration not stated)	-0.7	-0.8	-7.4	nt	nt	nt
CC(Cl)OC(=O)Nc1cccc2cccnc12 (configuration not stated)	0.2	4.9	0.3	nt	nt	nt
O=c1cc(-c2ccccc2Cl)oc2c(NS(=O)(=O)c3ccccc3C(F)(F)F)ccc(O)c12	1.6	-7.0	-30.3*	-6.5%	-7.7%	0.8%
CCN(CC)S(=O)(=O)c1ccc(N=Nc2c(N)[nH]c(=O)[nH]c2=O)cc1	1.9	1.6	-41.1*	5.3%	-1.0%	-1.0%
O=c1cc(NS(=O)(=O)c2ccccc2)nc(SCc2ccc(Cl)cc2)[nH]1	18.0	-6.0	-35.9*	-3.6%	2.0%	0.0%
